According to PubChem BioAssay (EPA / NIEHS):
Activity calls are given as the source filed them. The calls were made as follows: active = hit-call score of the fitted dose curve at least 0.9, where 1 is the maximum; inactive = score below 0.9.

What follows are compounds tested on Intercellular Adhesion Molecule 1 (ICAM1), ICAM1 (gene 3383) (assay: BSK_BE3C_ICAM1: BioMAP Diversity Plus: BE3C Assay for Intercellular Adhesion Molecule 1 (ICAM1) Biomarker Activity (AID 2284278)). Conditions: primary human bronchial epithelial cells.
Description: BSK_BE3C is a cell-based, multiplexed-readout assay that uses bronchial epithelial cell, a human lung primary cell, with measurements taken at 24 hours after chemical dosing in a 96-well plate.BSK_BE3C_ICAM1 is an assay component measured in the BSK_BE3C assay. It measures ICAM-1 antibody related to regulation of gene expression using ELISA technology.Data from the assay component BSK_BE3C_ICAM1 was analyzed at the endpoint, BSK_BE3C_ICAM1, in the positive analysis fitting direction relative to DMSO as the negative control and baseline of activity. Using a type of binding reporter, gain or loss-of-signal activity can be used to understand protein changes. To generalize the intended target to other relatable targets, this assay endpoint is annotated to the 'cell adhesion molecules' intended target family, where the subfamily is 'Immunoglobulin CAM'.
The levels of cell surface (or secreted, indicated by the prefix "s") biomarker endpoints were measured by ELISA. Overt cytotoxicity to cells in confluent adherent cultures (all systems other than the BT system) was assessed by measuring total protein levels using sulforhodamine B (SRB) staining in parallel cultures at the time of biomarker measurements, indicated as SRB endpoints. For proliferation assays for adherent cell types, individual cell types are cultured at sub-confluence and relative cell numbers quantified by SRB staining at time points optimized for each system (48 h: 3C and CASM3C systems; 72 h: BT and HDF3CGF systems; 96 h: SAg system). SRB was performed by staining cells with 0.1% SRB after fixation with 10% TCA and reading wells at 560 nm.Viability and proliferation of PBMC (T cells) was quantified by Alamar Blue reduction for the SAg and BT systems. For PBMC viability (referred to as PBMC Cytotoxicity within the assay endpoint names), cells were plated (75,000/well in a 96-well plate) and then chemical samples added for 1 h before addition of activators, SEB and TSST-1 (20 ng/mL final concentration each). Cells were incubated for 90 h. Then, Alamar Blue (20 uL/well) (Invitrogen, Cat DAL1100) was added for 6 h, and the plates were read with a fluorescence microplate reader at 546/580 nm (excitation/emission). For PBMC proliferation, cells were plated and activated as above but incubated for only 16 h prior to addition of Alamar Blue. Plates were read after 6 h.

outcome, inactive:
CCC(=O)OCc1ccccc1
CC(=O)[C@H]1CC[C@H]2[C@@H]3CC=C4C[C@@H](O)CC[C@]4(C)[C@H]3CC[C@]12C
CC[Si](OC(C)=O)(OC(C)=O)OC(C)=O
OC[C@H]1O[C@H](O[C@]2(CCl)O[C@H](CCl)[C@@H](O)[C@@H]2O)[C@H](O)[C@@H](O)[C@H]1Cl
NCCNCCN
COc1cc(C=O)ccc1OC(=O)C(C)C
Nc1cc([N+](=O)[O-])ccc1O
OC1OC[C@@H](O)[C@H](O)[C@H]1O (some centres not stated)
CC(=O)OCCC(C)CC(C)(C)C (configuration not stated)
C[C@H]1C[C@@H]2[C@H]([C@@H](O)C[C@@]3(C)[C@H]2CC[C@]3(O)C(=O)CO)[C@@]2(C)C=CC(=O)C=C12
C=CCOC(=O)CCC1CCCCC1
Cc1cc(C2(c3cc(C)c(O)cc3C)OS(=O)(=O)c3ccccc32)c(C)cc1O
